Source: PubChem (several laboratories)
Sampled rows, rich in hits. Any-hit rate of the full collection: about 5.2%.
ALR H2O2 inh: blocks human ALR sulfhydryl oxidase activity; purified ALR, DTT oxidation, H2O2 HRP-luminol luminescence; inhibition, % (test concentration not listed); AID 485317; P55789; 290,000 tested, 3.8% active;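 active means mean replicate inhibition above about 79%, with every replicate also reaching it, limit read from the data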
Target sequence (P55789 whole entry, looked up): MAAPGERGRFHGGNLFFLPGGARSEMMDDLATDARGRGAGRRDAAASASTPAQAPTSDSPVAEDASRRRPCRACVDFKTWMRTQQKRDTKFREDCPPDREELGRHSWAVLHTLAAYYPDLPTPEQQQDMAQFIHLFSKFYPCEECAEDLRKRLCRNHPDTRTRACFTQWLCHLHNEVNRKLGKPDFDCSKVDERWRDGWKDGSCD
PfM18AAP inh: blocks P. falciparum M18 aspartyl aminopeptidase; recombinant PfM18AAP, H-Glu-NHMec fluorogenic cleavage; inhibition, % at 7.35 µM; 290,000 tested, 1.2% active; AID 1822;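 active means inhibition above the campaign mean inhibition over all tested compounds plus 3 SD, cut at about 28% in these data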;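 further: 0% = plate median of test compound wells and 100% = 2 mM ZnCl2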
NRP1-CendR mod: modulators of CendR peptide binding to human neuropilin-1; inhibition, % at 25 µM; 360,000 tested, 0.85% active; FAM-RPARPAR peptide binding to NRP-1, fluorescence polarization; O14786;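 active means inhibition or corrected inhibition above about 18%, plus a signal ratio from 0.5 to 1.5, limit read from the data, passing the limit was not always enough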
CR mimetic SO: yeast age-related superoxide inhibition as caloric restriction mimetic | S. cerevisiae aged cells, superoxide DHE fluorescence; hits give low values | superoxide response (% of plate mean), % at 10 µM | 330,000 tested, 0.18% active | AID 2690;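 active means superoxide response under a set limit, about three screen SD below normal, cut at about 65% in these data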;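 further: yeast aged for seven days with compound at 30 °C before DHE staining; 100% = average MFI of all compound-treated wells on the plate with controls excluded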
APOBEC3A inh: inhibitors of human APOBEC3A DNA deaminase; inhibition, % at 20 µM; recombinant A3A, FAM/TAMRA ssDNA deamination fluorescence; 330,000 tested, 0.41% active; AID 493011;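 active means at least 40% inhibition at 20 µM here, with at most 30% in a related deaminase screen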;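 further: plate controls were A3A with DMSO for no effect and wells lacking A3A enzyme for full effect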
Target sequence (P31941 whole entry, looked up): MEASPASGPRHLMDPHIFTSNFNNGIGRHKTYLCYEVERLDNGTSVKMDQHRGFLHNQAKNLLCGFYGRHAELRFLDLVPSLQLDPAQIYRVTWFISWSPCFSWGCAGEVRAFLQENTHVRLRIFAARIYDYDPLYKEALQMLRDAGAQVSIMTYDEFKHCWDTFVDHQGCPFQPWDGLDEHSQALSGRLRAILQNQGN
APOBEC3G inh: inhibitors of human APOBEC3G DNA deaminase; Q9HC16; recombinant A3G, ssDNA deamination FAM/TAMRA fluorescence; inhibition, % at 20 µM; 330,000 tested, 0.28% active; AID 493012;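 active means inhibition of at least 40% at 20 µM, with no more than 30% in the related APOBEC3A deaminase screen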;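 further: plate controls were DMSO wells with A3G for no effect and wells lacking A3G enzyme for full effect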
Active calls of the source: *; · = no result shown.

SMILES | ALR H2O2 inh | PfM18AAP inh | NRP1-CendR mod | CR mimetic SO | APOBEC3A inh | APOBEC3G inh
CC(C)C[C@@H](CO)N(Cc1ccccc1)S(=O)(=O)N(Cc1ccccc1)[C@@H](CO)CC(C)C | -1.9 | · | 5.2 | 94.2 | 4.9 | 3.5
CCOc1cc(CNc2ccc(CNc3ncn[nH]3)cc2)ccc1OCc1ccccc1 | 17.8 | 39.6* | -6.6 | 111.9 | 0.1 | -3.6
CN(C)c1ccc(C(=O)N2CCCC2)cc1 | 98.4* | 5.2 | -4.2 | 91.3 | 0.7 | -6.9
Cc1cc(CN2CCCC(CNC(=O)c3ccc(F)cc3)C2)cc(C)c1O (stereo not drawn) | 26.3 | -3.6 | -0.2 | 95.7 | 1.3 | -3.5
COCCCNC(=O)CSc1ccsc1[N+](=O)[O-] | -11.6 | 5.6 | 10.7 | 108.8 | 3.1 | -5.4
CC1CCc2nc(NC(=O)CSc3nc4ccccc4o3)sc2C1 (stereo not drawn) | 98.8* | 11.6 | 1.2 | 84.9 | -4.3 | -6.4
Cc1ccc(-c2nc(CS(=O)CC(=O)NCCN3CCCCC3C)c(C)o2)cc1 (stereo not drawn) | 98.0* | -3.3 | 9.9 | 137.1 | -5.8 | -7.3
S=C(Nc1ccc(Nc2ccccc2)cc1)N1CCN(c2ncccn2)CC1 | 98.3* | 1.8 | 0.4 | 102.9 | -4.1 | -3.8
Cc1cc(C)n2nc(C(=O)NC(c3ccccc3)c3ccccc3)nc2n1 | -14.0 | 3.4 | -9.2 | 88.7 | 1.2 | -3.4
CC1=NN(C(N)=S)C(=O)C1N=Nc1ccc(F)cc1 (stereo not drawn) | · | 14.1 | -6.0 | · | -3.2 | -1.4
Cc1ccc(C(=O)CSc2n[nH]c(-c3ccco3)n2)cc1C | 97.4* | 3.7 | -20.1 | 108.3 | -1.0 | 3.1
CCN(CC)c1ccc(CNC23CN4CN(CN(C4)C2)C3)cc1 | 98.1* | 6.5 | 10.1 | 95.9 | -4.0 | -7.6
COCCCNC(=O)c1c(NC(=O)c2cccs2)sc2c1CCCC2 | 86.3* | -0.5 | 3.8 | 91.5 | -1.2 | -2.6
Cc1cc(C2(c3ccc(O)c(C)c3)OC(=O)c3ccccc32)ccc1O | 77.3* | -4.1 | -6.4 | 104.1 | 17.2 | 2.1
Cc1[nH]c2ccc(C(=O)N3CCCC3)cc2c1C | 90.4* | 6.1 | 5.5 | 87.4 | 1.7 | 5.5
CCOc1ccc2nc(NS(=O)(=O)c3ccc4c(c3)n(C)c(=O)n4C)sc2c1 | -3.0 | 15.0 | -9.6 | 109.0 | 0.8 | -1.8
Cc1cccc(C)c1NC(=O)CN(C)CC(=O)Nc1cc(Cl)ccc1C#N | · | 1.7 | -15.8 | 105.6 | 1.6 | 1.7
O=C(Nc1ccccc1C(=O)Nc1ccc(F)cc1)c1ccco1 | -3.7 | 9.4 | 3.5 | · | 0.1 | -0.9
COC(=O)CCNC(=O)Cn1cnc2sc3c(c2c1=O)CCCC3 | -3.0 | 2.4 | 5.7 | 92.2 | -3.5 | -1.5
COc1ccc(N2CCN(C(=O)c3ccc(Br)o3)CC2)cc1 | 83.6* | -3.2 | 1.5 | 114.5 | -5.1 | -4.8
CC(C)(C)OC(=O)[C@H](Cc1ccccc1)NC(=O)c1nc[nH]c1C(=O)N1CCNCC1 | 5.7 | · | 34.2* | 92.5 | -3.0 | 1.6
O=C(CCC(NC(=O)OCc1ccccc1)C(=O)O)OCc1ccccc1 (stereo not drawn) | -1.6 | -6.3 | 4.7 | 79.7 | -1.1 | -6.8
COc1ccccc1N1CCN(/N=C/c2cccc(OC)c2O)CC1 | 92.8* | 5.6 | -3.7 | 97.9 | -1.5 | -6.7
Cc1ccc(-c2nc(CSCC(=O)N3CCCC3)c(C)o2)cc1 | 99.1* | -10.6 | -2.8 | 97.8 | -3.2 | -5.0
CN(Cc1ccccc1)C(=O)Nc1ccccc1 | -7.3 | -1.1 | 5.7 | 101.8 | -0.6 | -1.3
SMILES | ALR H2O2 inh | PfM18AAP inh | NRP1-CendR mod | CR mimetic SO | APOBEC3A inh | APOBEC3G inh
Cc1c(CCC(=O)O)c(=O)oc2cc(OCc3ccccc3F)ccc12 | 5.3 | -0.3 | 2.8 | 122.1 | -1.1 | -6.8
CCCc1c(C(=O)Nc2ccc(OC)cc2)cnn1-c1ccccc1 | 9.1 | 3.6 | -1.9 | 81.2 | 1.3 | 14.7
Oc1ccc(C2=NN(c3ccccc3)C(c3ccc(F)cc3)C2)cc1 (stereo not drawn) | 96.8* | 17.7 | -11.0 | 111.5 | 3.1 | -3.9
CCn1c(SCc2nc3sc(C(=O)O)c(C)c3c(=O)[nH]2)nc2ccccc21 | 97.5* | 33.0* | -71.0 | 95.8 | 79.0 | 64.8
CN1CCN(C(=O)c2ccc(N(C)S(=O)(=O)c3cccs3)cc2)CC1 | 0.6 | -1.6 | 22.1* | 95.9 | -1.5 | -4.5
C#CCOCCOCCOCCNc1nc(N2CCN(C(=O)CCCCCCCCCCNC(=O)Cn3cc(CCCCCN)nn3)CC2)nc(N2CCN(C(=O)CCCCCCCCCCNC(=O)[C@@H](CCC(=O)O)n3cc(CCCCCN)nn3)CC2)n1 | -1.7 | · | 20.7* | 102.1 | -4.1 | -3.5
CC1CCCC(NC(=O)c2ccc3c(c2)OCCO3)C1C (stereo not drawn) | 1.2 | · | 16.5 | 95.1 | -1.3 | -1.0
Cc1nc(C)c(-c2ccc(SCC(=O)Nc3ccc(F)cc3F)nn2)s1 | -2.7 | -5.4 | 5.2 | 101.7 | -1.1 | -13.2
CN(C)S(=O)(=O)c1cccc(NC(=S)NCc2ccco2)c1 | -2.1 | -11.5 | 10.2 | 89.8 | -2.9 | -5.3
CCCS(=O)(=O)N1CCN(C(=O)COc2ccccc2)CC1 | 16.6 | -6.0 | -2.1 | 112.8 | -4.5 | -4.4
CC(Sc1ncccn1)C(=O)NC1(C#N)CCCCC1 (stereo not drawn) | -8.4 | · | 25.7* | 110.2 | -4.5 | -8.4
COc1cccc(Cn2c(Oc3ccccc3)nc3c2c(=O)n(C)c(=O)n3C)c1 | -0.9 | -3.0 | -2.1 | 94.3 | -0.2 | -3.2
CCCn1c(N)c(N(CCOC)C(=O)COC(=O)c2ccccc2NCCO)c(=O)[nH]c1=O | -2.9 | · | 2.8 | 110.7 | 22.5 | -3.8
CCN(CC)Cc1c(O)ccc2c(C)c(CC(=O)OC)c(=O)oc12 | -3.0 | 4.6 | 47.0* | 99.2 | -6.0 | -12.6
CC1CCCN(c2ccc(N)cc2C(N)=O)C1 (stereo not drawn) | 98.3* | 7.8 | 18.7 | 87.5 | -1.9 | -4.5
O=C(NNc1nc2ccc(F)cc2s1)c1cccc(F)c1 | 98.2* | 21.9 | -8.8 | 92.0 | -3.6 | -8.6
O=c1c(-c2n[nH]c(=S)n2-c2ccccc2)cccn1Cc1cccc(Cl)c1 | 93.0* | 14.1 | -12.3 | 106.7 | -4.5 | 16.8
O=C(NC(c1ccccc1)c1ccccc1)c1ccc(Br)o1 | -7.2 | 2.0 | -4.9 | 94.2 | 0.8 | 0.2
CCC(=O)N1CCC2(CC1)Oc1ccc(F)cc1C(=O)C21CC(c2cccnc2)=NO1 (stereo not drawn) | -2.6 | · | -6.1 | 93.2 | -5.7 | -11.9
CC1CCC(NC(=O)CCNS(=O)(=O)c2ccc3c(c2)CCC(=O)N3)CC1 (stereo not drawn) | -6.7 | -1.6 | -2.7 | 98.0 | -0.1 | 1.4
Cc1cc(C)n(CCc2nc(-c3cccs3)cs2)n1 | -9.5 | 3.3 | 31.0* | 99.5 | -3.1 | -3.6
NC(=O)C1CCN(C(=O)C2c3ccccc3C(=O)N3CCc4ccccc4C23)CC1 (stereo not drawn) | -2.0 | 8.7 | -2.0 | 105.8 | -2.3 | -5.0
Cc1ccc(C(=O)C(OC(=O)COc2ccccc2C)c2ccccc2)cc1 (stereo not drawn) | -18.6 | -2.9 | -3.2 | 94.0 | 1.0 | -2.3
Cc1ccccc1NC1=C(Cl)C(=O)OC1OC(=O)c1ccccc1C (stereo not drawn) | -4.8 | 2.1 | 8.8 | 94.5 | -5.1 | -7.3
O=C(c1ccc(-c2ccccc2Cl)s1)N1CCOCC1 | -14.5 | · | 34.6* | 96.9 | 0.9 | 1.0
